Experimental data as given in the supplement of paper PMC3334620.
Over roughly 33,000 sequences, “E-score (-0.5 to 0.5)” has its median near -0.015; the highest 2% begin near 0.3. This is one part of a sample in which the highest values are shown more often than they occur.

The sequences below were run against T1, Abf1 (UniProt P14164) (assay: PBM E-score (8-mer binding enrichment) (E-score (-0.5 to 0.5)); higher = stronger / more preferred TF binding). Settings: protein concentration: 200 nM; construct: GST-full length.
T1 sequence: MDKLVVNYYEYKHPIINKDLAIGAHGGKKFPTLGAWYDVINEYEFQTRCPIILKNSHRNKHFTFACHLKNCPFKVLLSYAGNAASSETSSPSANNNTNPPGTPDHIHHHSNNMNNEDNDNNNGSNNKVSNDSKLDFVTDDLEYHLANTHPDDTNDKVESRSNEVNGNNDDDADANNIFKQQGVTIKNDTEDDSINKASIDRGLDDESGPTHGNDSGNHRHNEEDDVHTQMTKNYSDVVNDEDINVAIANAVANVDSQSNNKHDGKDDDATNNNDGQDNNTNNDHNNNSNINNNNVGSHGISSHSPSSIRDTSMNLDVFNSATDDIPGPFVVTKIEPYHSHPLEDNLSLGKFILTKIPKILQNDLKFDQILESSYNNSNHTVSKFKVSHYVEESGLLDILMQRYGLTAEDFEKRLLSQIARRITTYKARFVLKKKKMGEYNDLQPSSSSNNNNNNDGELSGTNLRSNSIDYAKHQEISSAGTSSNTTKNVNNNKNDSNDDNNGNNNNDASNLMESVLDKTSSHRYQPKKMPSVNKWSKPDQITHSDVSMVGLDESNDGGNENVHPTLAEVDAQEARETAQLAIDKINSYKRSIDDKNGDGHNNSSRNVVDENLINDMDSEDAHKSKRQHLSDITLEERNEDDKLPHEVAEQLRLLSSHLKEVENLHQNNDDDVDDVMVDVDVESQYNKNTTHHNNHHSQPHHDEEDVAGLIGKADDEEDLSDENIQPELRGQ
Experimental: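 Universal 'all 10-mer' protein binding microarrays (Agilent AMADID 015681) probed with GST-tagged S. cerevisiae TFs (full-length or DBD) made by in vitro transcription/translation (PURExpress), about 100-200 nM. Bound TF was detected with fluorescent anti-GST. Each ungapped 8-mer (which stands for itself and its reverse complement) is scored by the PBM enrichment score (E-score), a modified Wilcoxon-Mann-Whitney statistic from -0.5 to +0.5, computed with the Universal PBM Analysis Suite. Scale: above 0.35 generally sequence-specific binding.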

Sequence	PBM E-score
GAAATCAC	0.322
AGGACGAA	0.147
GGCGATCA	-0.0321
AATTCTGT	-0.144
CAACTCGC	0.0334
GACGGCTA	0.0813
TGTACTAA	0.0702
AACGGCTA	0.193
CTGATCAA	-0.114
ACACCAAT	0.0514
AAAATCAA	0.0207
ATCCACGA	0.199
CGTGACGA	0.351
CAACCGCA	-0.0837
CATATCAC	0.389
AATGATCT	0.324
ATCATTAA	0.307
AGATGACA	0.316
AATCACGA	0.309
TACAGGGA	-0.19
GATGATCA	0.329
GAGCACTA	0.0823
TCGTTCAA	0.357
GTCGTCAC	0.35
ATGGAAAA	0.177

Sequence	PBM E-score
ACGTTCAA	0.155
ATCGTGTA	0.376
CCGATACC	-0.101
AACCGTCT	-0.0069
CCCAAAGG	-0.158
TCGTAAGA	0.154
GTCTCAAA	0.161
TTCGTCAA	0.151
ACGATATG	0.304
CAGTGACG	0.239
AGCGAGAA	-0.0126
CGATATCG	0.372
CGAGGGAC	-0.189
TCTGATAA	0.134
GAGTGACC	0.207
AAGATGAC	0.313
ACCGTGCA	0.315
AGGATCAT	0.0179
ATGGAGAA	-0.0924
AATCGAAA	0.126
GCAAACGC	0.00943
AAGCCCCC	-0.352
GTATAAAA	0.356
ACACGATC	0.25
AGACACGA	0.083

Sequence	PBM E-score
CCGTATAC	0.272
CCTACGCC	-0.0667
CCGCGACC	-0.0179
GGATGAGA	-0.0398
GGTCACGA	0.27
AGTACGGA	0.118
TGTATAAA	0.116
GTGACAAA	0.412
ATTGACGG	0.211
GACCGGCC	-0.229
ATCACTGA	0.205
CGGAAAGA	-0.131
CCGCGAGA	-0.0337
GAATGTCA	0.278
ATATACGC	0.146
AGTATTGA	0.0838
CCCGTACA	0.263
AAGCGGGC	-0.381
GCCCGAGA	-0.194
ATATCGTC	0.336
CTGATGTA	-0.129
GTGAGGTA	-0.0243
CCATACGA	0.283
GATATATC	0.332
GTATACGA	0.242

Sequence	PBM E-score
GCTCACGA	0.125
CATAGCAG	-0.126
TATGACCA	-0.0211
AGACGATC	0.113
AGGGAGGA	-0.187
AAAGCCTT	-0.219
CCTAAATC	0.154
ACGTGGAA	0.118
GATCACCA	0.308
ACAACGCC	0.13
CGTCGTAG	0.192
GCGACCAC	0.134
ATCACCAC	0.356
CAATATTG	0.0635
CCATTTAG	-0.118
ACCCTAGG	-0.07
ATGCACGA	0.362
AACGTATA	0.1
GATACGAC	0.148
AGCATCAT	0.0136
ATTCCGAA	0.0789
GCTGGGTA	-0.0116
ATGACAGA	0.128
ATCGTGCC	0.276
ATAGGCTC	-0.0801

Sequence	PBM E-score
CGGGTTAG	-0.173
CCGCACGG	0.0967
ACGTACGG	0.328
ATCACTGG	0.332
GTCGTATA	0.402
GGAGAGCA	-0.253
CCGAACAA	-0.0373
CAGCTTTC	-0.00915
GGGTCATA	-0.0763
AGCGAGAT	0.0588
AGGACGAC	0.12
ACGTCGAA	0.163
AGGATCTC	-0.0704
TAATGAGA	0.0631
CAGTCGAG	-0.177
AATCACTG	0.204
ATTTATGA	0.229
CGTACGAA	0.447
ACCTGGCC	-0.0752
GCACGCAC	0.0219
CTACGGCA	0.291
ATTGACGC	-0.156
ATGATCAA	0.273
AATCCAGG	0.0662
CGTACATA	0.364

Sequence	PBM E-score
CTCACCAC	-0.0754
CAAGCCCG	-0.172
AGTAGAGC	-0.168
GCTAGTAC	0.0984
GCTTATCA	0.0367
GGCAAAAC	-0.0611
CTGCACGC	-0.24
AATGATAG	0.229
AACGATCC	-0.00029
AGACGTCA	0.107
AGTTATAT	0.16
GTTCTTAA	0.124
ATGTCACC	0.429
TAATATCA	0.344
ACATCATG	0.24
ATTACGTA	0.372
CGAAGGGC	-0.116
AATGATAA	0.408
GCGTGCAC	-0.0221
CCCACGAC	0.0916
ATACTTAG	-0.0263
GTCACTGA	0.253
CTATACGC	-0.0573
GGGTGAAA	0.0485
TCGTTTAA	0.341

Sequence	PBM E-score
CGTAATAG	0.112
CGTAGAAC	0.118
CATCCGGG	-0.161
CGAGCTTA	-0.0534
CGTGACGC	0.152
GCATCTCC	-0.255
AATACGAA	0.337
TAGTGTCA	0.117
ACTTGTCT	-0.0797
ATGTGATA	0.291
ATAGTGAG	0.069
GCTGGAGA	-0.0857
ACGAAGAA	0.288
GGTACGAC	0.185
CATCGTGG	0.0192
AGTGACTC	0.149
ACATCACC	0.353
ATGATAGA	0.103
TCGGTGCA	-0.0272
AGATCACG	0.35
AGCACTTC	0.0874
TACAGCCA	-0.224
